Source: PubChem BioAssay (NCATS)
Records with an inconclusive call do not appear. Activity calls are given as the source filed them. Calls come from the whole dose curve; as a rule, active = well fitted inhibition curve with a large enough effect; inconclusive = small, poorly fitted or top-dose-only effect; inactive = flat fitted curve, though single readings scatter.

Tests used:
CRL-7250 = normal cell line; assay: Cytotoxic Profiling of Annotated Libraries Using Quantitative High-Throughput Screening (AID 1296008); conditions: Five cell lines viability, CellTiter-Glo ATP luminescence, 48-72 h; hits give low values; for max response: % is set by controls: 0 for no effect and ±100 for the full control effect
How it was run: (§1)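 Cytotoxicity was measured as CellTiter-Glo ATP luminescence, read after 10 min at room temperature. Compound treatment of the cells lasted 48 or 72 hr at 37 degrees Celsius in a qHTS format.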

HEK293 = assay: as above; conditions: Five cell lines viability, CellTiter-Glo ATP luminescence, 48-72 h; hits give low values
How it was run: as §1

HaCat [1] = assay: as above; conditions: Five cell lines viability, CellTiter-Glo ATP luminescence, 48-72 h; hits give low values
How it was run: as §1

KB-3-1 = assay: as above; conditions: Five cell lines viability, CellTiter-Glo ATP luminescence, 48-72 h, hits give low values
How it was run: as §1

NIH3T3 = assay: as above; conditions: Five cell lines viability, CellTiter-Glo ATP luminescence, 48-72 h; hits give low values
How it was run: as §1

HACAT [2] = assay: qHTS assay to identify novel small-molecules to repurpose for Merkel cell carcinoma treatment (AID 1296009); conditions: MCC and control cell lines, CellTiter-Glo viability, 72 h; at 44.8 µM (top of the series) unless noted
How it was run: (§2)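 72 hr, 37 degree celsius; NPC 8-pt / MIPE 11-pt dose response; compound pinned in DMSO; CellTiter-Glo, 10 min RT, luminescence; normalized to no-cell and DMSO controls.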

MCC-13 = assay: as above; conditions: MCC and control cell lines, CellTiter-Glo viability, 72 h; series mostly up to 46 µM
How it was run: as §2

MCC-26 = assay: as above; conditions: MCC and control cell lines, CellTiter-Glo viability, 72 h; series mostly up to 46 µM
How it was run: as §2

MKL-1 = assay: as above; conditions: MCC and control cell lines, CellTiter-Glo viability, 72 h; series mostly up to 46 µM
How it was run: as §2

MKL-2 = assay: as above; conditions: MCC and control cell lines, CellTiter-Glo viability, 72 h; series mostly up to 46 µM
How it was run: as §2

PAD = assay: qHTS profiling for inhibitors of Plasmodium falciparum proliferation (AID 504749);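 note: 0% = DMSO vehicle and full inhibition = artemisinin control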; conditions: P. falciparum in erythrocytes, SYBR Green DNA, 72 h; series mostly up to 28.7 µM
How it was run: (§3)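 Infected RBCs, 0.3% parasitemia/2.5% Hct final; cpd 72 h, 37 C, 5% CO2; lysis buffer with saponin/triton/SYBR Green I, o/n RT dark; FI 485/535; norm. to artemisinin (0.29 uM) and DMSO.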

PC15 = assay: as above; conditions: P. falciparum in erythrocytes, SYBR Green DNA, 72 h; series mostly up to 28.7 µM
How it was run: as §3

PC26 = assay: as above; conditions: P. falciparum in erythrocytes, SYBR Green DNA, 72 h; series mostly up to 28.7 µM
How it was run: as §3

PC49 = assay: as above; conditions: P. falciparum in erythrocytes, SYBR Green DNA, 72 h; series mostly up to 28.7 µM
How it was run: as §3

SC27B = assay: as above; conditions: P. falciparum in erythrocytes, SYBR Green DNA, 72 h; series mostly up to 28.7 µM
How it was run: as §3

TAB109 = assay: as above; conditions: P. falciparum in erythrocytes, SYBR Green DNA, 72 h; series mostly up to 28.7 µM
How it was run: as §3

TAB113 = assay: as above; conditions: P. falciparum in erythrocytes, SYBR Green DNA, 72 h; series mostly up to 28.7 µM
How it was run: as §3

TAB165 = assay: as above; conditions: P. falciparum in erythrocytes, SYBR Green DNA, 72 h; series mostly up to 28.7 µM
How it was run: as §3

HEK293T = assay: qHTS assay to identify novel small-molecules to repurpose for Merkel cell carcinoma treatment (AID 1296009); conditions: MCC and control cell lines, CellTiter-Glo viability, 72 h; at 44.8 µM (top of the series) unless noted
How it was run: as §2

W2 = assay: qHTS profiling for inhibitors of Plasmodium falciparum proliferation (AID 504749);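 note: 0% = DMSO vehicle and full inhibition = artemisinin control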; conditions: P. falciparum in erythrocytes, SYBR Green DNA, 72 h; series mostly up to 28.7 µM
How it was run: as §3
Note: nearly all actives have a fitted effect of over 60% in size.

CC(=O)N[C@@H](CC(C)C)C(=O)O
inactive: max response (CRL-7250) -9.67% | max response (HEK293) -5.66% | outcome (HaCat [1]) | max response (KB-3-1) -12.6% | max response (NIH3T3) -1.86% | outcome (HACAT [2]) | outcome (MCC-13) | outcome (MCC-26) | outcome (MKL-1) | outcome (MKL-2)

CC(=O)N[C@H]1[C@H]([C@H](O)[C@H](O)CO)OC(C(=O)O)=C[C@@H]1N=C(N)N
inactive: max response (CRL-7250) -5.6% | max response (HEK293) 1.78% | outcome (HaCat [1]) | max response (KB-3-1) 6.48% | outcome (NIH3T3) | outcome (HACAT [2]) | outcome (MCC-13) | outcome (MCC-26) | outcome (MKL-1) | outcome (MKL-2)

CC1CC(OC(=O)c2ccccc2O)CC(C)(C)C1 (stereo not given)
inactive: Potency (PAD) | Potency (PC15) | Potency (PC26) | Potency (PC49) | Potency (SC27B) | Potency (TAB109) | Potency (TAB113) | Potency (TAB165) | max response (CRL-7250) -4.46% | outcome (HEK293) | outcome (HaCat [1]) | max response (KB-3-1) -9.15% | max response (NIH3T3) -4.04% | outcome (HACAT [2]) | outcome (HEK293T) | outcome (MCC-13) | outcome (MCC-26) | outcome (MKL-1)

CC(C)(C)NCC(O)COc1cccc2c1CCC(=O)N2 (stereo not given)
inactive: max response (CRL-7250) 4.08% | max response (HEK293) -0.291% | outcome (HaCat [1]) | max response (KB-3-1) 7.08% | max response (NIH3T3) 3.67% | outcome (HACAT [2]) | outcome (MCC-13) | outcome (MCC-26) | outcome (MKL-1) | outcome (MKL-2)

C[n+]1ccccc1/C=N/O
inactive: max response (CRL-7250) -2.33% | max response (HEK293) -5.72% | outcome (HaCat [1]) | max response (KB-3-1) -1.46% | outcome (NIH3T3) | outcome (HACAT [2]) | outcome (MCC-13) | outcome (MCC-26) | outcome (MKL-1) | outcome (MKL-2)

COC(=O)c1cccnc1
inactive: Potency (PAD) | Potency (PC15) | Potency (PC26) | Potency (SC27B) | Potency (TAB109) | Potency (TAB113) | Potency (TAB165) | Potency (W2) | max response (CRL-7250) -1.99% | outcome (HEK293) | outcome (HaCat [1]) | max response (KB-3-1) 10% | max response (NIH3T3) 0.586% | outcome (HACAT [2]) | outcome (HEK293T) | outcome (MCC-13) | outcome (MCC-26) | outcome (MKL-1) | outcome (MKL-2)

COc1ccc2cc(CCC(C)=O)ccc2c1
inactive: Potency (PAD) | Potency (PC15) | Potency (PC26) | Potency (PC49) | Potency (SC27B) | Potency (TAB109) | Potency (TAB113) | Potency (TAB165) | Potency (W2) | outcome (CRL-7250) | outcome (HEK293) | outcome (HaCat [1]) | max response (KB-3-1) -1.62% | max response (NIH3T3) -0.0731% | outcome (HACAT [2]) | outcome (HEK293T) | outcome (MCC-13) | outcome (MCC-26) | outcome (MKL-1) | outcome (MKL-2)

CC1(C)S[C@@H]2[C@H](N=CN3CCCCCC3)C(=O)N2[C@H]1C(=O)O
inactive: max response (CRL-7250) -6.32% | max response (HEK293) -2.19% | outcome (HaCat [1]) | max response (KB-3-1) -4.82% | outcome (NIH3T3) | outcome (HACAT [2]) | outcome (MCC-13) | outcome (MCC-26) | outcome (MKL-1) | outcome (MKL-2)

C[C@H]1COc2c(C3(N)CC3)c(F)cc3c(=O)c(C(=O)O)cn1c23
inactive: Potency (PAD) | Potency (PC15) | Potency (PC26) | Potency (PC49) | Potency (SC27B) | Potency (TAB109) | Potency (TAB113) | Potency (TAB165) | max response (CRL-7250) 2.54% | max response (HEK293) 4.33% | outcome (HaCat [1]) | max response (KB-3-1) 14.4% | max response (NIH3T3) 1.93% | outcome (HACAT [2]) | outcome (MCC-13) | outcome (MCC-26) | outcome (MKL-1) | outcome (MKL-2)

Nc1ncnc2c1ncn2[C@@H]1O[C@H](COP(=O)(O)O)[C@@H](O)[C@H]1O
inactive: Potency (PAD) | Potency (PC15) | Potency (PC26) | Potency (SC27B) | Potency (TAB109) | Potency (TAB113) | Potency (TAB165) | Potency (W2) | outcome (CRL-7250) | outcome (HEK293) | outcome (HaCat [1]) | max response (KB-3-1) -9.67% | max response (NIH3T3) 4.32% | outcome (HACAT [2]) | outcome (HEK293T) | outcome (MCC-13) | outcome (MKL-1) | outcome (MKL-2)

CCCNC(C)C(=O)Nc1c(C)csc1C(=O)OC (stereo not given)
inactive: outcome (CRL-7250) | max response (HEK293) -4.55% | outcome (HaCat [1]) | max response (KB-3-1) -16.9% | outcome (NIH3T3) | outcome (HACAT [2]) | outcome (MCC-13) | outcome (MCC-26) | outcome (MKL-1) | outcome (MKL-2)

C=CCSCC1Nc2cc(Cl)c(S(N)(=O)=O)cc2S(=O)(=O)N1 (stereo not given)
inactive: Potency (PAD) | Potency (PC15) | Potency (PC26) | Potency (PC49) | Potency (SC27B) | Potency (TAB109) | Potency (TAB113) | Potency (TAB165) | max response (CRL-7250) -2.06% | max response (HEK293) 2.45% | outcome (HaCat [1]) | max response (KB-3-1) -3.75% | max response (NIH3T3) 4.06% | outcome (HACAT [2]) | outcome (MCC-13) | outcome (MCC-26) | outcome (MKL-1) | outcome (MKL-2)

CN1C(=O)CC(c2ccccc2)C1=O (stereo not given)
inactive: max response (CRL-7250) 1.89% | max response (HEK293) -5.41% | outcome (HaCat [1]) | max response (KB-3-1) 0.936% | outcome (NIH3T3) | outcome (HACAT [2]) | outcome (MCC-13) | outcome (MCC-26) | outcome (MKL-1) | outcome (MKL-2)

CC(C)NC[C@@H](O)COc1ccc(CC(N)=O)cc1
inactive: max response (CRL-7250) -2.68% | outcome (HEK293) | outcome (HaCat [1]) | max response (KB-3-1) 3.62% | max response (NIH3T3) -2.96% | outcome (HACAT [2]) | outcome (HEK293T) | outcome (MCC-13) | outcome (MCC-26) | outcome (MKL-1) | outcome (MKL-2)

C1CCN2C[C@@H]3C[C@@H](CN4CCCC[C@@H]34)[C@H]2C1
inactive: outcome (CRL-7250) | max response (HEK293) -9.35% | outcome (HaCat [1]) | max response (KB-3-1) 4.47% | max response (NIH3T3) 3.41% | outcome (HACAT [2]) | outcome (MCC-13) | outcome (MCC-26) | outcome (MKL-1) | outcome (MKL-2)

OCC(O)CS (stereo not given)
inactive: Potency (PAD) | Potency (PC15) | Potency (PC26) | Potency (PC49) | Potency (SC27B) | Potency (TAB109) | Potency (TAB113) | Potency (TAB165) | max response (CRL-7250) -11.9% | max response (HEK293) 3.48% | outcome (HaCat [1]) | max response (KB-3-1) 1.95% | max response (NIH3T3) 0.523% | outcome (HACAT [2]) | outcome (MCC-13) | outcome (MCC-26) | outcome (MKL-1) | outcome (MKL-2)
